The whole screen tested about 78,000 compounds, of which about 1,800 (2.3%) were called active. Inconclusive results (about 27%) are left out. No stated cut-off is given here; in the data, active means inhibition above about 30%; inconclusive means mostly about 10% to 28%; inactive means weaker than that. This excerpt belongs to a sample that is enriched for actives.

Broadly, the inhibition is the relative decrease from the control value, in per cent.

Sequence of Interleukin-1 receptor-like 1 (Homo sapiens) (Q01638 whole entry, looked up): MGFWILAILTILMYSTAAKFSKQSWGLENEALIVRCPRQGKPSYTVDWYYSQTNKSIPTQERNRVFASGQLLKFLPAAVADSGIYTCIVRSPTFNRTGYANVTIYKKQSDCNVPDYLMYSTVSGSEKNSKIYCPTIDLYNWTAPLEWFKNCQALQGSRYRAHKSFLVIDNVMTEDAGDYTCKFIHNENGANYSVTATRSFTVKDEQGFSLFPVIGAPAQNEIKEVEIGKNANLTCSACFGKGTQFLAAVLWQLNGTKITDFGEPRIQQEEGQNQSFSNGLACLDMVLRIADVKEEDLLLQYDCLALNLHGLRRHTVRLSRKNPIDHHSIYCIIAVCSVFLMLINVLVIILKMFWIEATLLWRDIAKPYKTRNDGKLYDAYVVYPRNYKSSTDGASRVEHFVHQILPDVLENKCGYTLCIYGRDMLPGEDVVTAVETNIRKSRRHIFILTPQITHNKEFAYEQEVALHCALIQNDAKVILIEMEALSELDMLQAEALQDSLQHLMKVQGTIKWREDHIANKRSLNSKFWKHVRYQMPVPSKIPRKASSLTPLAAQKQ

The experiment has as its target Interleukin-1 receptor-like 1 (Homo sapiens) (UniProt Q01638). Briefly: blocks human ST2 binding to IL-33, primary screen, biochemical, AlphaLISA (AID 1259354). The settings on record: AlphaLISA ST2-Fc/biotin-IL-33 interaction, 1 h; at 17 µM, active compounds read high. On the technique in general: Bead proximity is the source of the signal in Alpha formats.
For `CCOC(=O)c1sc2nc3n(c(=O)c2c1C)N=C(c1ccccc1)CS3`, the inhibition entry is “inactive”.
Under `CCSc1ncc(CN2CC[C@@H](N(C)CCc3ccccn3)[C@H](O)C2)cn1` stands “inactive”; under `N#Cc1c(SCC(=O)Nc2ccccc2)ncc2cc3ccccc3nc12`, 32% (active).
The entry for `COc1cccc(N2CCN(Cc3cccs3)CC2)c1` is “inactive”; for `O=C(Nc1cccc(OCc2cc(=O)n3cc(Cl)ccc3n2)c1)c1cccs1` it is “inactive”.
Take `Cc1ccc(C(=O)Nc2ccc3nn(-c4ccccc4)nc3c2)cc1`: the inhibition result was “inactive”.
The entry for `CCOC(=O)c1c(C)[nH]c(C(=O)NC(C)c2cnn(-c3ccccc3C)c2C)c1C` (stereo not given) is “inactive”; for `O=C(c1cscn1)N1CCCC(CCc2ccccc2C(F)(F)F)C1` (stereo not given) it is “inactive”; for `COc1ccc(/C=C2\C(=O)N(c3ccc(Cl)c(C(=O)O)c3)N=C2C)cc1Br` it is 72% (active).
Under `COc1ccc(C2C(=C(O)c3ccc(Cl)cc3)C(=O)C(=O)N2CCCN(C)C)c(OC)c1` (stereo not given) stands “inactive”; under `Cc1cccc2nc(-c3ccco3)c(Nc3ccc(F)cc3)n12`, “inactive”.
Under `N#Cc1c(N2CCCCCC2)ncc2cc3ccccc3nc12` stands 37% (active); under `COc1ccc(C2=NN(C(C)=O)C(c3cc(OC)ccc3OC)C2)cc1` (stereo not given), “inactive”; under `Cc1cccc(OCC(=O)Nc2ccc(-c3nc4ncccc4o3)cc2)c1`, “inactive”.
Consider `Cc1cccc(C(CC(=O)N2CCOCC2)c2ccccc2)c1O` (stereo not given), for which the inhibition entry is “inactive”.
The entry for `Cc1cccc(NC(=O)CN2C(=O)CC(c3ccccc3)=Nc3ccccc32)c1` is “inactive”; for `Cc1nn(C(=O)c2cccnc2)c(C)c1Sc1ccc(Cl)cc1` it is “inactive”.
As for `CCOc1ccc(NS(=O)(=O)c2ccc(NC(=O)c3ccccc3Br)cc2)cc1`, the inhibition entry is “inactive”.
Consider `COc1ccccc1C(=O)N/C(=C/c1ccc2c(c1)OCO2)C(=O)Nc1cccc(C(=O)O)c1`, for which the inhibition is 39% (active).
Under `Cc1cccc(C)c1NC(=O)c1ccc(F)cc1` stands “inactive”.
`Cc1nn(C(=O)c2cccs2)c(C)c1Sc1ccccc1`: the inhibition entry was “inactive”.
For `O=C(NC1CCCCC1)N1CCC(n2cc(-c3ccccn3)nn2)CC1`, the inhibition entry was “inactive”.
Under `CC1CCCC(NC(=O)C2CCCN(S(=O)(=O)c3cnc[nH]3)C2)C1C` (stereo not given) stands “inactive”; under `Cc1cc(NCCN2CCCCCC2)n2c(nc3ccccc32)c1C#N`, 45% (active).
As for `COc1ccc(C(=O)NC(Nc2ccccc2Cl)C(Cl)(Cl)Cl)cc1` (stereo not given), the inhibition entry was “inactive”.
On to `CC(CN1CCN(C)C2(CCN(C(=O)c3ccco3)CC2)C1)c1ccccc1` (stereo not given), for which the inhibition was 30% (active).
Under `Cc1cc2c(Nc3cccc(Cl)c3C)ncnc2s1` stands “inactive”; under `Cc1c(F)cccc1NC(=O)C(C)Oc1ccc(Cl)cc1Cl` (stereo not given), “inactive”.
As for `O=C(Nc1cccc(-c2cccc(Cl)c2)c1)C1CCN(C(=O)c2ccccc2)CC1`, the inhibition result was “inactive”.
Under `O=C(c1ccco1)N1CCN(c2ccc([N+](=O)[O-])cc2)CC1` stands “inactive”.
`C=CCn1c(=O)c2c(nc3n2CCN3c2ccc(C)cc2)n(C)c1=O`: the inhibition result is “inactive”.
The figure for `COc1ccc(N2CN=c3s/c(=C\c4ccccn4)c(=O)n3C2)cc1` is 32% (active); for `Clc1ccc(OCCCCN2CCOCC2)c(Br)c1` it is “inactive”; for `CCN1CC(NC2CCN(c3ccc(OC)cc3)CC2)CC1=O` (stereo not given) it is “inactive”.
`O=C1CN(C(=O)c2nn(CCCc3ccccc3)c3c2CN(Cc2cccnc2)CC3)CCN1`: the inhibition result was “inactive”.
In the case of `COc1ccc(S(=O)(=O)ON=C2C=CC(=O)C=C2)cc1`, the inhibition was 32% (active).
Under `COc1ccc(NS(=O)(=O)c2ccc(Cl)cc2)cc1` stands “inactive”; under `CC(=O)Nc1ccc(S(=O)(=O)NCCNc2ccc([N+](=O)[O-])cc2Cl)cc1`, “inactive”.
In the case of `CC(C)(C)NS(=O)(=O)c1ccc2c(c1)C(=O)c1cc(S(=O)(=O)NC(C)(C)C)ccc1-2`, the inhibition result was “inactive”.
As for `CCCc1nc(CN(C)C(=O)c2c(O)cccc2O)no1`, the inhibition entry was “inactive”.
Under `CC(C)c1ccc(C(=O)NC2CC2)cc1` stands “inactive”; under `COc1ccc2cc(-c3ccccc3NC(=O)CN)ccc2c1`, “inactive”.
The entry for `CC1=C(C(N)=O)C(c2ccccc2Cl)n2ncnc2N1` (stereo not given) is “inactive”; for `COc1ccc(C2CC(c3ccc([N+](=O)[O-])cc3)=NN2)cc1` (stereo not given) it is 30% (active); for `COc1ccc(Nc2nc(Nc3ccc(OC)cc3)nc(N3CCNCC3)n2)cc1` it is 31% (active).
The entry for `O=C(CSCc1ccccc1)Nc1c(-c2ccc(F)cc2)nc2ccccn12` is “inactive”; for `Fc1cccc(CC2CN(Cc3cn[nH]c3-c3ccccc3)CCO2)c1` (stereo not given) it is “inactive”; for `c1ccc(CSc2ncc(C3NCCc4[nH]cnc43)cn2)cc1` (stereo not given) it is “inactive”.
Regarding `COc1ccc2nc(NC(=O)Cc3c(C(=O)O)n(C)c4ccccc34)sc2c1`, the inhibition entry was “inactive”.
Regarding `COc1cccc(-c2c(C#N)c(N)n3c(nc4ccccc43)c2C#N)c1`, the inhibition result was “inactive”.
Under `O=C(Nc1ccc2c(c1)OCCO2)c1cc2cc3ccc(Cl)cc3nc2o1` stands 47% (active).
On to `CN(C)CCCNc1c2c(c(C#N)c3nc4ccccc4n13)CCC2`, for which the inhibition is 51% (active).
Under `CC1CN(C2CC(=O)N(c3ccc(Br)cc3Br)C2=O)CC(C)O1` (stereo not given) stands “inactive”; under `CN(C)c1ccc(/C=C\c2nc3ccccc3c(=O)n2-c2ccc(C(=O)O)cc2)cc1`, “inactive”.
Under `CC(C)NC(=O)C(CCO)NC(C)C` (stereo not given) stands “inactive”; under `C=CCOc1ccc(C2C(C(=O)OCC(C)C)=C(C)N=C3SCCC(=O)N32)cc1` (stereo not given), “inactive”.
As to `CC(=O)Nc1ncc2c(n1)CC(c1ccc(F)cc1)CC2=O` (stereo not given), the inhibition result was “inactive”.
As to `O=C(c1ccnc(-n2cnnc2)c1)N1CCC2(CC1)C(=O)Nc1ccccc12`, the inhibition entry was “inactive”.
Take `O=C1CC(N2CCc3ccccc3C2)C(=O)N1c1ccc([N+](=O)[O-])cc1` (stereo not given): the inhibition result was “inactive”.
The entry for `COc1ccccc1C(=O)N/C(=C\c1ccc2c(c1)OCO2)C(N)=O` is “inactive”; for `Cc1cc(C)c2c(CC(=O)NCc3cccnc3N3CCOCC3)coc2c1` it is “inactive”; for `COc1cccc(-c2ncnn2-c2sc3c(c2C#N)CCCCC3)c1` it is 65% (active).
Under `CCOc1cc(/C=C2\C(=O)NC(=O)N(c3ccc(Br)cc3)C2=O)ccc1O` stands “inactive”; under `CCOC(=O)c1c(C)n(C)c2ccc(OC(=O)c3ccc(OC)cc3)cc12`, “inactive”; under `CN(Cc1ccccc1)C(=O)C1(S(=O)(=O)c2ccc(Cl)cc2)CC1`, “inactive”.
The figure for `COc1ccc(N2CCN(Cc3ccc(Br)s3)CC2)cc1` is 39% (active).
For `Cc1cccc(-c2nc(N3CCCC3)c3ccccc3n2)c1`, the inhibition entry is “inactive”.
The entry for `CC(C)N(C(=O)Cn1c(Cl)nc2c1c(=O)n(C)c(=O)n2C)c1ccccc1` is “inactive”; for `N#Cc1c(-c2ccccc2)cc(-c2ccccc2)nc1SCC(=O)O` it is “inactive”.
As to `O=C(O)Cn1c2ccccc2c2cc(Cl)ccc21`, the inhibition result was “inactive”.

Values taken from PubChem BioAssay AID1259354 (Paczesny and Yang Labs, IUPUI and University of Michigan, 2018).
